Screening results: PubChem, National Center for Advancing Translational Sciences (NCATS)
JMJD2A Tudor = blocks the human JMJD2A Tudor domain; Potency, µM (top dose mostly 114 µM), without a hit: at the top dose activity change, negative = inhibition, most hits filed as inhibitors; 390,000 compounds, 4.4% hits; AlphaScreen JMJD2A-Tudor / H3K4me3 peptide binding; O75164; AID 504339; note: % is set by controls: 0 for no effect and ±100 for the full control effect; nearly all actives have a fitted effect of over 50% in size
Target sequence (O75164 whole entry, looked up, the tested form may be a part): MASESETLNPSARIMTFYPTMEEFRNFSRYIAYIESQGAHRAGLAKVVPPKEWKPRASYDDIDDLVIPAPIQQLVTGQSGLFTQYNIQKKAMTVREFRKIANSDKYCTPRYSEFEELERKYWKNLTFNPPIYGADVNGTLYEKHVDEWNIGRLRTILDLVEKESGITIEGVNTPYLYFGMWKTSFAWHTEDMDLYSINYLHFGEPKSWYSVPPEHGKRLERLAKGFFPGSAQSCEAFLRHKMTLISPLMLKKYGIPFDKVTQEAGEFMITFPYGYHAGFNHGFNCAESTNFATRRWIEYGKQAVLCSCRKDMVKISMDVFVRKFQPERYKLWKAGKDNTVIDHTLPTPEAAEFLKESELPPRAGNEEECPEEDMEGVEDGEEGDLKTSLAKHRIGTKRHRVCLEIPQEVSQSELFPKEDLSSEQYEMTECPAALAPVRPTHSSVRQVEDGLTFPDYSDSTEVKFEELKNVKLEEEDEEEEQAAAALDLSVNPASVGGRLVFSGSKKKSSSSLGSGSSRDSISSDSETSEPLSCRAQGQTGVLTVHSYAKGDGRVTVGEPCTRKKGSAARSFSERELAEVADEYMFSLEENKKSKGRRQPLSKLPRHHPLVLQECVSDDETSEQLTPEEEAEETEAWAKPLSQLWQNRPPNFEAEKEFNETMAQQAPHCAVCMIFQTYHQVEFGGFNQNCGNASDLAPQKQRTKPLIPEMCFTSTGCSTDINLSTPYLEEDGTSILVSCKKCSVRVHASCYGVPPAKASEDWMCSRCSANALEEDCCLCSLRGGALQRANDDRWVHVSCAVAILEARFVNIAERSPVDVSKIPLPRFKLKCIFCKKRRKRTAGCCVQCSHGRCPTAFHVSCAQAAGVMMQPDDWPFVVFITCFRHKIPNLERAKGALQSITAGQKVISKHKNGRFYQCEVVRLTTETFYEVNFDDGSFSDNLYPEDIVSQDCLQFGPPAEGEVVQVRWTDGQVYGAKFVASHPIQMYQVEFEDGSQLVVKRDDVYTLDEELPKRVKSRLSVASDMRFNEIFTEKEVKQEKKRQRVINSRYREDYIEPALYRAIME
G9a block = inhibitors of human histone lysine methyltransferase G9a; Q96KQ7; 350,000 compounds, 8.8% hits; G9a H3K9 monomethylation, AlphaScreen, 2 h; AID 504332; Potency, µM (series often up to 102 µM), for the others: at the highest dose activity, negative = inhibition, actives largely listed as inhibitors; note: % is set by controls: 0 for no effect and ±100 for the full control effect; nearly all actives have a fitted effect of over 75% in size
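Quantitative HTS format: methyltransferase activity on a biotin-tagged H3K9 peptide is measured by AlphaScreen, using a rabbit anti-monomethyl-H3K9 antibody with streptavidin donor and anti-IgG acceptor beads. Final levels are 20 nM enzyme, 500 nM peptide, 20 uM SAM; 2 h RT.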
Sfp inh = inhibitors of Bacillus subtilis Sfp phosphopantetheinyl transferase. Q9F4F7. AID 1490. Biochemical Sfp PPTase activity, qHTS. Potency, µM, for inactives: largest response in the series, negative = inhibition, most hits filed as inhibitors. 310,000 compounds, 3.5% hits;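 note: the enzyme is Sfp with the accession as filed and its product quenches rhodamine fluorescence; 0% = enzyme reaction without inhibitor and -100% = no enzyme wells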
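Sfp 15 nM + cpd, 15 min RT; start w/ rhodamine-CoA 5 uM, BHQ-2-YbbR 12.5 uM (final); 50 mM Hepes pH 7.6, 10 mM MgCl2, 0.01% NP-40, 0.01% BSA; read 525/598 nm at 0 and 30 min.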
HP1b chromo inh = HP1-beta chromodomain-methylated histone interaction inhibition; P83916; AlphaScreen HP1-beta / biotin-H3K9me3 peptide binding; Potency, µM (doses to about 114 µM), for the others: top-dose activity change, negative = inhibition, actives largely listed as inhibitors; 390,000 compounds, 0.56% hits; note: nearly all actives have a fitted effect of over 70% in size
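Compound inhibition of the preformed complex between 50 nM HP1-beta and 50 nM biotinylated H3K9me3 peptide was read by AlphaScreen. Buffer was PBS pH 7.4 with 0.01% Tween-20. Incubations ran 30 min at room temperature, with 10 ug/mL donor/acceptor beads.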
BAZ2B inh = inhibitors of human BAZ2B bromodomain | AlphaScreen BAZ2B-H3K14Ac peptide displacement | AID 504333 | Potency, µM (titrated, usually from 114 µM), for inactives: at the highest dose activity change, negative = inhibition, most hits filed as inhibitors | 360,000 compounds, 4.4% hits | Q9UIF8; note: % is set by controls: 0 for no effect and ±100 for the full control effect; nearly all actives have a fitted effect of over 60% in size
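Multi-concentration screen (max 110 uM) measuring displacement of acetylated histone H3 peptide from BAZ2B by AlphaScreen, using 50 nM protein, 50 nM peptide and 10 ug/mL streptavidin donor plus Ni-chelate acceptor beads.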
PLK1 PBD block = blocks phosphopeptide binding to human PLK1 polo-box domain. P53350. Plk1 PBD binding of FITC phosphopeptide, fluorescence polarization. Potency, µM, for the others: max response, negative = inhibition, hits mostly inhibitors. 360,000 compounds, 2.8% hits. AID 720504; note: series mostly up to about 57 µM; % is set by controls: 0 for no effect and ±100 for the full control effect; nearly all actives have a fitted effect of over 65% in size
An asterisk follows results filed as active; ? = inconclusive; . = no result shown; [ ] = another dose, or the depositor's remark. This is a sample that favours compounds with a hit; in the whole collection about 12% have one here. Calls come from the whole dose curve; as a rule, active = well fitted curve in the direction sought with a large enough effect; inconclusive = small, poorly fitted or top-dose-only effect, or another doubt; inactive = no such curve, though single readings can be large; an effect the other way counts as inactive or inconclusive. Potency is the fitted concentration of half-maximal effect.

SMILES	JMJD2A Tudor	G9a block	Sfp inh	HP1b chromo inh	BAZ2B inh	PLK1 PBD block
CC/C(=C\C(=O)c1ccncc1)Nc1ccc(Br)cc1	?	?	-14%	?	50µM*	-2%
Cc1cc(C)n2c(SCC(=O)NCc3ccc4c(c3)OCO4)nnc2n1	79µM*	11µM*	71µM*	-22%	-1%	24µM*
O=C1c2cc(S(=O)(=O)NCCO)ccc2-c2ccc(S(=O)(=O)NCCO)cc21	-24%	-17%	15%	-38%	-19%	-25%
C#CCOCCOCCOCCNc1nc(N2CCN(C(=O)C([C@@H](C)CC)n3cc(C(N)CO)nn3)CC2)nc(N2CCN(C(=O)[C@H](CCC(=O)O)n3cc(C(N)CC(C)C)nn3)CC2)n1 (stereo not given in full)	50µM*	-1%[12.7 µM]	6%	62%	50µM*	-4%
N#Cc1c(NC(=O)COC(=O)c2nccnc2N)sc2c1CCCC2	25µM*	45µM*	.	0%	79µM*	-8%
O=C(Nc1ccc2snnc2c1)Nc1cccc2ccccc12	-3%[11.4 µM]	50µM*	-28%	-20%	-5%	30µM*
CCCNC(=O)CC(NS(=O)(=O)c1ccc(NC(C)=O)cc1)C(C)C (stereo not given)	3%	-23%	23%	44%	0%	-8%
Cc1ccc(CNC(=O)c2ccc(Br)o2)cc1	-9%	-57%[12.7 µM]	-26%	8%	-22%	-11%
NS(=O)(=O)c1ccc(N=NN2CCCCC2)cc1	-17%	?	3%	9%	0%	-8%
CCN1CCC2(CC1)N=C(c1ccc(F)cc1)C(=S)N2	-12%	11µM*	22µM*	43%	-4%	-14%
CCOc1ccc(NC(=O)C(C)Oc2ccccc2C(=O)Nc2ccc(C)c(Cl)c2)cc1 (stereo not given)	-25%	.	19%	20%	-4%	-6%
Nc1ccccc1S(=O)(=O)Nc1cccc2cccnc12	56µM*	.	3%	.	.	.
CCN(CC)CCNC(=O)c1cc2ccccc2nc1Cl	35µM*	?	-15%	-10%	79µM*	1%
CCOC(=O)C(=O)Nc1nc(-c2ccc3c(c2)CCN3C(=O)C2CC2)c(C)s1	-19%	50µM*	-9%	14%	?	-25%
COc1ccc(-c2noc(N3CCN(c4cccc(C)c4C)CC3)n2)cc1OC	-18%	-1%[59 µM]	.	6%	-1%	.
CO/N=C(\C(=O)N[C@@H]1C(=O)N2C(C(=O)O)=C(COC(N)=O)CS[C@@H]12)c1ccco1	.	13%[21.5 µM]	-4%	.	.	.
O=C1OC(c2ccc3c(c2)OCO3)=N/C1=C\c1ccc(C(=O)O)cc1	-20%	40µM*	8%	4%	-22%	-27%
CC(C)CC1=NN(C(=O)c2ccncc2)C(O)(C(F)(F)F)C1 (stereo not given)	40µM*	2%	20%	10%	1%	24µM*
CC(CCc1ccccc1)NS(=O)(=O)c1ccccc1 (stereo not given)	-2%	32%	1%	76%	5%	-3%
Cc1ccc(NS(=O)(=O)c2ccc3[nH]c4c(c3c2)CCCC4)c(C)c1	28µM*	16µM*	.	?	40µM*	.
CC1=CC(C)C2COC(c3ccc[n+](C)c3)C1C2C (stereo not given)	1%	7.1µM*	8%	-2%	-34%	-2%
Cc1nc2scc(-c3cccs3)c2c(=O)n1CC(=O)O	0%	-3%[59 µM]	-20%	37%	6%	-8%
CC(NC(=O)Nc1cccc([N+](=O)[O-])c1)(C(F)(F)F)C(F)(F)F	12%[11.4 µM]	.	-4%	24%	-6%	-14%
COc1ccc2[nH]c(=O)c(CN(Cc3ccccc3OC)Cc3nnnn3CC3CCCO3)cc2c1 (stereo not given)	-12%	-8%	?	23%	16%	-1%
COc1ccc2c(c1)c(=O)oc1cc3oc(C)c(C)c3cc12	.	?	5%	.	56µM*	.
SMILES	JMJD2A Tudor	G9a block	Sfp inh	HP1b chromo inh	BAZ2B inh	PLK1 PBD block
COc1cc(OC)c(/C=N/n2c(C3CCCCC3)n[nH]c2=S)c(OC)c1	4µM*	1.3µM*	-9%	0%	-18%	-8%
O=C(NCc1ccccc1)c1ccc(NC(=O)C2CCCO2)cc1 (stereo not given)	-6%	20µM*	18%	36%	-31%	9%
O=C(CSc1n[nH]c(-c2ccccc2Cl)n1)NCc1ccc(F)cc1	-11%	5%[59 µM]	.	19%[57 µM]	3%	.
Cc1ccc(NS(=O)(=O)c2ccc3[nH]c4c(c3c2)CCCCC4)cc1	?	14µM*	.	-19%	-31%[57.1 µM]	.
CCCCCCNC(=O)CC(NS(=O)(=O)c1ccc(NC(C)=O)cc1)C(C)C (stereo not given)	-3%	40µM*	9%	44%	2%	-8%
Cc1ccc(C(=O)c2c3ccc([N+](=O)[O-])cc3[n+]([O-])n2CCC(N)=O)cc1	-31%	50µM*	11%	12%	?	-9%
CCn1c(=S)[nH]c2scc(-c3cccs3)c2c1=O	-33%	35µM*	-5%	27%	-21%	-25%
CC(OC(=O)C1=Cc2ccccc2OC1)C(=O)NC1CCCC1 (stereo not given)	4%	17%[59 µM]	18%	1%	-4%	-6%
COc1ccc(-c2nc3ccc(NC(=O)COC(C)=O)cc3c(=O)n2Cc2ccccc2)cc1COc1ccc(NC(C)=O)cc1	79µM*	.	.	-3%	.	.
Cc1cc2c(s1)c1cnn(Cc3ccc(Br)cc3)c(=O)c1n2C	-33%	.	.	.	.	.
C/C(CCN1CCc2nc(-c3ccccc3)c(-c3ccccc3)cc2C1)=N\O[C@@H](C)CN1CCCCc2nc(C)c(C)cc21	.	.	5%	.	.	.
Cc1cc(C)n(-c2cc(-n3nc(C)cc3C)ncn2)n1	-1%	?	-2%	47%	7%	-6%
Cc1cccc(C)c1NC(=O)C1(C)CSCC(=O)N1CCCN1CCOCC1 (stereo not given)	.	.	.	.	.	-19%
Cc1ccc(-c2nnn(CC(=O)N(CC(=O)NC3CCCCC3)c3ccccc3F)n2)o1	-22%	35µM*	-5%	30%	?	-9%
CNC(=O)c1cccn1-c1ccsc1C(=O)OC	-33%[11.4 µM]	0%	-5%	5%	-5%	3.8µM*
COc1ccc(C2CC(c3ccccc3)Oc3cc(OC)c(OC)c(OC)c32)cc1 (stereo not given)	-19%	.	-3%	23%	.	.
Cc1cc(NC(=O)c2cc([N+](=O)[O-])cc([N+](=O)[O-])c2)no1	-8%	-28%	7%	73%	-16%	6%
CC(=O)Nc1nnc(-c2ccccn2)o1	?	28µM*	?	16%	?	-7%
Nc1ccc(N2CCCCC2)cc1N1CCCCC1	28µM*	2.5µM*	32µM*	?	35µM*	-8%
